Reference: the supplement of paper PMC8728848
This excerpt belongs to a sample that is enriched for the strongest signals.

Legend:
Assay in all cases: glycan array binding signal (z-score within array); higher = stronger binding
Details in all cases: glycan notation: IUPAC condensed, linker removed
[1] = target: Fuc(a1-2)Gal(b1-3)[Fuc(a1-4)]GlcNAc(b1-2)Man(a1-3)[Fuc(a1-2)Gal(b1-3)[Fuc(a1-4)]GlcNAc(b1-2)Man(a1-3)]Man(b1-4)GlcNAc(b1-4)GlcNAc
Procedure, shortened: (§1)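 Negative Z-scores can be read as non-binding. The Z-score is calculated within each array and then averaged across arrays of one protein sequence at different concentrations or buffers and across linkers. Arrays, 3228 in all, were curated from the Consortium for Functional Glycomics database and kept only where the protein sequence was available.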

[2] = target: Fuc(a1-2)Gal(b1-4)Fuc(a1-3)]GlcNAc(b1-2)Man(a1-3)[Fuc(a1-2)Gal(b1-4)[Fuc(a1-3)]GlcNAc(b1-2)Man(a1-6)]Man(b1-4)GlcNAc(b1-4)GlcNAc
Procedure, shortened: as §1

[3] = target: Fuc(a1-2)Gal(b1-4)GlcNAc(b1-3)[Fuc(a1-3)[Gal(b1-4)]GlcNAc(b1-6)]Gal(b1-4)Glc
Procedure, shortened: as §1

[4] = target: Fuc(a1-2)Gal(b1-4)GlcNAc6S
Procedure, shortened: as §1

[5] = target: Fuc(a1-2)Gal(b1-4)[Fuc(a1-3)]GlcNAc(b1-3)GalNAc
Procedure, shortened: as §1

[6] = target: Fuc(a1-2)[Gal(a1-3)]Gal(b1-4)[Fuc(a1-3)]Glc
Procedure, shortened: as §1

[7] = target: Fuc(a1-2)[GalNAc(a1-3)]Gal(b1-3)GlcNAc(b1-2)Man(a1-3)[Fuc(a1-2)[GalNAc(a1-3)]Gal(b1-3)GlcNAc(b1-2)Man(a1-6)]Man(b1-4)GlcNAc(b1-4)[Fuc(a1-6)]GlcNAc
Procedure, shortened: as §1

[8] = target: Fuc(a1-2)[GalNAc(a1-3)]Gal(b1-4)GlcNAc
Procedure, shortened: as §1

Gal(a1-3)Gal(b1-3)GlcNAc = target: Gal(a1-3)Gal(b1-3)GlcNAc
Procedure, shortened: as §1

Gal(a1-4)Gal(b1-4)Glc = target: Gal(a1-4)Gal(b1-4)Glc
Procedure, shortened: as §1

[9] = target: Gal(a1-4)Gal(b1-4)GlcNAc(b1-2)Man(a1-3)[Gal(a1-4)Gal(b1-4)GlcNAc(b1-2)Man(a1-6)]Man(b1-4)GlcNAc(b1-4)GlcNAc
Procedure, shortened: as §1

[10] = target: Gal(b1-3)[Fuc(a1-4)]GlcNAc(b1-2)Man
Procedure, shortened: as §1

Gal(b1-4)Gal = target: Gal(b1-4)Gal
Procedure, shortened: as §1

[11] = target: Gal(b1-4)GlcNAc(a1-6)Gal(b1-4)GlcNAc
Procedure, shortened: as §1

[12] = target: Gal(b1-4)GlcNAc(b1-2)Man(a1-3)[Gal(b1-4)GlcNAc(b1-2)Man(a1-6)]Man(b1-4)GlcNAc(b1-4)GlcNAc
Procedure, shortened: as §1

[13] = target: Gal(b1-4)GlcNAc(b1-2)Man(a1-6)Man(b1-4)GlcNAc(b1-4)GlcNAc
Procedure, shortened: as §1

[14] = target: Gal(b1-4)GlcNAc(b1-3)Gal(b1-4)Glc
Procedure, shortened: as §1

[15] = target: Gal(b1-4)GlcNAc(b1-3)Gal(b1-4)GlcNAc(b1-2)Man(a1-3)[Gal(b1-4)GlcNAc(b1-3)Gal(b1-4)GlcNAc(b1-2)Man(a1-6)]Man(b1-4)GlcNAc(b1-4)GlcNAc
Procedure, shortened: as §1

[16] = target: Gal(b1-4)GlcNAc(b1-3)[Fuc(a1-3)GlcNAc(b1-6)]Gal(b1-4)Glc
Procedure, shortened: as §1

Gal3S4S(b1-4)GlcNAc = target: Gal3S4S(b1-4)GlcNAc
Procedure, shortened: as §1

Gal3S6S(b1-4)GlcNAc6S = target: Gal3S6S(b1-4)GlcNAc6S
Procedure, shortened: as §1

Gal6S(b1-3)GlcNAc = target: Gal6S(b1-3)GlcNAc
Procedure, shortened: as §1

[17] = target: GalNAc(b1-3)Gal(a1-4)Gal(b1-4)GlcNAc
Procedure, shortened: as §1

GalNAc(b1-3)GlcNAc = target: GalNAc(b1-3)GlcNAc
Procedure, shortened: as §1

GalNAc(b1-4)Gal(b1-4)Glc = target: GalNAc(b1-4)Gal(b1-4)Glc
Procedure, shortened: as §1

GalNAc3S(b1-4)GlcNAc = target: GalNAc3S(b1-4)GlcNAc
Procedure, shortened: as §1

[18] = target: GalNAc3S(b1-4)[Fuc(a1-3)]GlcNAc
Procedure, shortened: as §1

GalNAc4S6S(b1-4)GlcNAc = target: GalNAc4S6S(b1-4)GlcNAc
Procedure, shortened: as §1

[19] = target: GlcNAc(b1-2)Man(a1-3)[GlcNAc(b1-2)Man(a1-6)]Man(b1-4)GlcNAc(b1-4)[Fuc(a1-6)]GlcNAc
Procedure, shortened: as §1

[20] = target: GlcNAc(b1-2)[GlcNAc(b1-4)]Man(a1-3)[GlcNAc(b1-4)][GlcNAc(b1-2)Man(a1-6)]Man(b1-4)GlcNAc(b1-4)GlcNAc
Procedure, shortened: as §1

[21] = target: GlcNAc(b1-3)Gal(b1-4)GlcNAc
Procedure, shortened: as §1

[22] = target: GlcNAc(b1-3)Gal(b1-4)GlcNAc(b1-3)Gal(b1-4)GlcNAc(b1-3)Gal(b1-4)GlcNAc(b1-3)Gal(b1-4)GlcNAc(b1-2)[GlcNAc(b1-3)Gal(b1-4)GlcNAc(b1-3)Gal(b1-4)GlcNAc(b1-3)Gal(b1-4)GlcNAc(b1-3)Gal(b1-4)GlcNAc(b1-6)]Man(a1-6)[GlcNAc(b1-3)Gal(b1-4)GlcNAc(b1-3)Gal(b1-4)GlcNAc(b1-3)Gal(b1-4)GlcNAc(b1-3)Gal(b1-4)GlcNAc(b1-2)Man(a1-3)]Man(b1-4)GlcNAc(b1-4)[Fuc(a1-6)]GlcNAc
Procedure, shortened: as §1

[23] = target: GlcNAc(b1-4)Gal(b1-4)GlcNAc
Procedure, shortened: as §1

GlcNAc(b1-6)GalNAc = target: GlcNAc(b1-6)GalNAc
Procedure, shortened: as §1

[24] = target: Man(a1-2)Man(a1-3)[Man(a1-6)]Man(a1-6)[Man(a1-2)Man(a1-3)]Man(b1-4)GlcNAc(b1-4)GlcNAc
Procedure, shortened: as §1

[25] = target: Neu5Ac(a2-3)Gal(b1-3)[Fuc(a1-4)]GlcNAc
Procedure, shortened: as §1

[26] = target: Neu5Ac(a2-3)Gal(b1-4)[Fuc(a1-3)]GlcNAc
Procedure, shortened: as §1

[27] = target: Neu5Ac(a2-3)Gal(b1-4)[Fuc(a1-3)]GlcNAc(b1-6)[Neu5Ac(a2-3)Gal(b1-3)]GalNAc
Procedure, shortened: as §1

Neu5Ac(a2-6)Gal = target: Neu5Ac(a2-6)Gal
Procedure, shortened: as §1

[28] = target: Neu5Ac(a2-6)Gal(b1-4)GlcNAc(b1-2)Man(a1-3)Man(b1-4)GlcNAc(b1-4)GlcNAc
Procedure, shortened: as §1

[29] = target: Neu5Ac(a2-6)Gal(b1-4)GlcNAc(b1-2)Man(a1-6)[Gal(b1-4)GlcNAc(b1-2)Man(a1-3)]Man(b1-4)GlcNAc(b1-4)GlcNAc
Procedure, shortened: as §1

[30] = target: Neu5Ac(a2-6)Gal(b1-4)GlcNAc(b1-3)Gal(b1-4)GlcNAc(b1-3)Gal(b1-4)GlcNAc(b1-2)Man(a1-3)[Neu5Ac(a2-6)Gal(b1-4)GlcNAc(b1-3)Gal(b1-4)GlcNAc(b1-3)Gal(b1-4)GlcNAc(b1-2)Man(a1-6)]GalNAc
Procedure, shortened: as §1

[31] = target: Neu5Ac(a2-6)Gal(b1-4)GlcNAc(b1-3)Gal(b1-4)GlcNAc(b1-6)[Gal(b1-3)]GalNAc
Procedure, shortened: as §1

[32] = target: Neu5Ac(a2-6)Gal(b1-4)GlcNAc(b1-3)[Neu5Ac(a2-6)Gal(b1-4)GlcNAc(b1-6)]GalNAc
Procedure, shortened: as §1

[33] = target: Neu5Ac(a2-6)Gal(b1-4)GlcNAc(b1-6)GalNAc
Procedure, shortened: as §1

[34] = target: Neu5Ac(a2-6)GlcNAc(b1-4)GlcNAc
Procedure, shortened: as §1

[35] = target: Neu5Ac(a2-8)Neu5Ac(a2-3)[GalNAc(b1-4)]Gal(b1-4)Glc
Procedure, shortened: as §1

[36] = target: Neu5Ac(a2-8)Neu5Ac(a2-8)Neu5Ac(a2-3)Gal(b1-4)Glc
Procedure, shortened: as §1

[37] = target: Neu5Ac(a2-8)Neu5Ac(a2-8)Neu5Ac(a2-8)Neu5Ac(a2-3)[GalNAc(b1-4)]Gal(b1-4)Glc
Procedure, shortened: as §1

[38] = target: Neu5Ac9Ac(a2-3)Gal(b1-3)GlcNAc
Procedure, shortened: as §1

[39] = target: Neu5Ac9Ac(a2-3)Gal(b1-4)GlcNAc
Procedure, shortened: as §1

B1: CC1G-11630 (Coprinopsis cinerea), A8P462 (protein)
chain: MTTEAKIKLKAVVYWELVFDYDNSSNTGEITQSYTVKISQTSTRSTFASEVSTTTIDTLTKNNQEVDVGASYGAISANVSASWEHSEEVNNMLEKTTQTSTEDTYTVETEETRSYTIGPGGMLSLFQKHFSGPGMHVAFDVFTTDLELAKERTEIDIDVDVEAIRFVREIRVVYTDIMSEAPGDHVREINGKNPDINYGFNGKFVWLVPEQTRKTAQALTNVEFVSQAESDDRYWDLAAGAGGSNRYLIPVYDTNNKDKIYELALWRSDSYITHDKVKAAGWSGTTGDINSGRGGTYLNLVWKTRHAY
[1]
  glycan array binding signal (z-score): 2.22
[2]
  glycan array binding signal (z-score): 1.38
[3]
  glycan array binding signal (z-score): -0.581
[4]
  glycan array binding signal (z-score): 0.388
[5]
  glycan array binding signal (z-score): 0.411
[6]
  glycan array binding signal (z-score): -0.641
[7]
  glycan array binding signal (z-score): -0.174
[8]
  glycan array binding signal (z-score): -0.601
Gal(a1-3)Gal(b1-3)GlcNAc
  glycan array binding signal (z-score): 6.02
Gal(a1-4)Gal(b1-4)Glc
  glycan array binding signal (z-score): 0.088
[9]
  glycan array binding signal (z-score): 0.102
[10]
  glycan array binding signal (z-score): 2.23
Gal(b1-4)Gal
  glycan array binding signal (z-score): 1.01
[11]
  glycan array binding signal (z-score): -0.631
[12]
  glycan array binding signal (z-score): -0.378
[13]
  glycan array binding signal (z-score): -0.208
[14]
  glycan array binding signal (z-score): -0.507
[15]
  glycan array binding signal (z-score): 2.49
[16]
  glycan array binding signal (z-score): -0.538
Gal3S4S(b1-4)GlcNAc
  glycan array binding signal (z-score): 3.27
Gal3S6S(b1-4)GlcNAc6S
  glycan array binding signal (z-score): 2.52
Gal6S(b1-3)GlcNAc
  glycan array binding signal (z-score): -0.544
[17]
  glycan array binding signal (z-score): 0.165
GalNAc(b1-3)GlcNAc
  glycan array binding signal (z-score): -0.463
GalNAc(b1-4)Gal(b1-4)Glc
  glycan array binding signal (z-score): 1.99
GalNAc3S(b1-4)GlcNAc
  glycan array binding signal (z-score): -0.609
[18]
  glycan array binding signal (z-score): 0.036
GalNAc4S6S(b1-4)GlcNAc
  glycan array binding signal (z-score): 0.25
[19]
  glycan array binding signal (z-score): -0.33
[20]
  glycan array binding signal (z-score): -0.368
[21]
  glycan array binding signal (z-score): -0.538
[22]
  glycan array binding signal (z-score): 5.85
[23]
  glycan array binding signal (z-score): -0.152
GlcNAc(b1-6)GalNAc
  glycan array binding signal (z-score): -0.182
[24]
  glycan array binding signal (z-score): -0.164
[25]
  glycan array binding signal (z-score): -0.138
[26]
  glycan array binding signal (z-score): -0.567
[27]
  glycan array binding signal (z-score): 0.186
Neu5Ac(a2-6)Gal
  glycan array binding signal (z-score): -0.074
[28]
  glycan array binding signal (z-score): -0.49
[29]
  glycan array binding signal (z-score): 15.9
[30]
  glycan array binding signal (z-score): 2.1
[31]
  glycan array binding signal (z-score): 0.078
[32]
  glycan array binding signal (z-score): 0.001
[33]
  glycan array binding signal (z-score): 2.18
[34]
  glycan array binding signal (z-score): -0.717
[35]
  glycan array binding signal (z-score): 0.069
[36]
  glycan array binding signal (z-score): -0.108
[37]
  glycan array binding signal (z-score): -0.33
[38]
  glycan array binding signal (z-score): 0.279
[39]
  glycan array binding signal (z-score): -0.202
